The values that follow come from PubChem BioAssay (NCATS).

Results filed as inconclusive are left out. A call without a number means that no potency is given here. Active and inactive are the calls of the source. Calls follow the shape of the dose curve; as a rule, active = well fitted curve in the direction sought with a large enough effect; inconclusive = small, poorly fitted or top-dose-only effect, or another doubt; inactive = no such curve, though single readings can be large; an effect the other way counts as inactive or inconclusive.

In assay [1] the target is Aldehyde dehydrogenase, mitochondrial (Homo sapiens) (UniProt P05091). Briefly: qHTS for Inhibitors of the Aldehyde Dehydrogenase Family (ALDH2) Primary screen (AID 2061308). Also: nearly all actives have a fitted effect of over 55% in size. Background: Quantitative high-throughput screening tests each substance at several concentrations.
Assay [2] addresses Retinaldehyde dehydrogenase 3 (Homo sapiens) (UniProt P47895). Briefly: qHTS for Inhibitors of the Aldehyde Dehydrogenase Family (ALDH1A3) Primary screen (AID 2061315).

For the molecule `COc1c2cc(c(O)c1OC)CCCCC(O)CCc1ccc(O)c-2c1` (centres undefined), the Potency result in assay [1] and in assay [2] was “inactive” throughout.

For the molecule `CCCn1c(C)nc2c(NCCN3CCOCC3)nc(C)nc21`, the Potency entry in assay [1] and in assay [2] was “inactive” in each case.

On to `COc1cc(NS(=O)(=O)c2ccc(C)cc2)c(C(=O)Nc2nc(-c3ccccc3)cs2)cc1OC`, for which the Potency entry in assay [1] and in assay [2] was “inactive” in each case.

Turning to `Oc1ccc(CCc2c(F)cccc2F)c2cccnc12`, the Potency result in assay [1] and in assay [2] was “inactive” throughout.

On to `CC1=CC2/C=C(\C)CCC(O)C/C=C/C(=O)OC23C(=O)NC(CC(C)C)C3C1C` (centres undefined), for which the Potency entry in assay [1] and in assay [2] was “inactive” throughout.

With `O=S(=O)(Nc1ccc(C2CCNCC2)cc1)c1ccc(NCc2cccc(Cl)c2O)cc1`, the Potency entry in assay [1] and in assay [2] was “inactive” in each case.

In the case of `Cc1cc(C)nc(NC(=S)N2CCN(c3cccc4nccn34)CC2)c1`, the Potency entry in assay [1] and in assay [2] was “inactive” in each case.

Regarding `CC(=O)O[C@@]12CO[C@@H]1C[C@H](O)[C@@]1(C)C(=O)[C@H](O)C3=C(C)[C@@H](OC(=O)[C@H](O)[C@@H](NC(=O)OC(C)(C)C)c4ccccc4)C[C@@](O)([C@@H](OC(=O)c4ccccc4)C12)C3(C)C` (some centres undefined), the Potency result in assay [1] and in assay [2] was “inactive” each time.

In the case of `C=C1C(=O)O[C@@H]2C(OC(=O)/C(C)=C\C)/C(C)=C\C(=O)/C=C(\C)C[C@H](O)[C@@H]12` (some centres undefined), the Potency entry in assay [1] and in assay [2] was “inactive” throughout.

Turning to `Cc1cc2c(s1)c1cnn(Cc3cc(F)cc(F)c3F)c(=O)c1n2C`, the Potency entry in assay [1] and in assay [2] was “inactive” each time.

As to `COc1ccc2nc(-c3ccc(N(C)C)cc3)sc2c1`, the Potency result in assay [1] and in assay [2] was “inactive” in each case.

With `COc1cc(O)c(C(CC(=O)N2CCCC(C#N)C2)c2ccc3c(c2)OCO3)c(OC)c1` (centres undefined), the Potency entry in assay [1] and in assay [2] was “inactive” throughout.

For the molecule `Cc1cc(NS(=O)(=O)c2ccc(NC(=O)Cc3ccc4ccccc4c3)cc2)no1`, the Potency result in assay [1] and in assay [2] was “inactive” in each case.

For `Clc1cccc(-c2ccc3ncnc(NCc4cccs4)c3c2)c1`, the Potency entry in assay [1] and in assay [2] was “inactive” throughout.

Turning to `Cc1ccc(OCCn2c(CCNC(=O)c3ccccc3Br)nc3ccccc32)cc1`, the Potency result in assay [1] and in assay [2] was “inactive” each time.

With `O=C1CCc2cc(S(=O)(=O)Nc3ccccc3Cl)ccc2N1`, the Potency entry in assay [1] and in assay [2] was “inactive” in each case.

For the molecule `CCCC1CCN(C(=O)CC(c2ccc3c(c2)OCO3)c2c(O)cc(OC)cc2OC)C1` (centres undefined), the Potency result in assay [1] and in assay [2] was “inactive” throughout.

Take `N#CCC(C1CCCC1)n1cc(-c2ncnc3[nH]ccc23)cn1` (centres undefined): the Potency result in assay [1] and in assay [2] was “inactive” throughout.

Regarding `O=C1NC(=O)/C(=C/c2cccn2-c2ccc(P(=O)(O)O)cc2)N1`, the Potency entry in assay [1] and in assay [2] was “inactive” each time.

As for `CCOc1ccc(CCNC(=O)c2ccc3[nH]ccc3c2)cc1OCC`, the Potency entry in assay [1] and in assay [2] was “inactive” throughout.

With `Cc1nc(NCc2ccccc2)c2nc(-c3ccccc3)n(C(C)CN(C)C)c2n1` (centres undefined), the Potency result in assay [1] and in assay [2] was “inactive” in each case.

Consider `COc1cc(O)c(C(CC(=O)N2CC(C)OC(C)C2)c2ccc3c(c2)OCO3)c(OC)c1` (centres undefined), for which the Potency result in assay [1] and in assay [2] was “inactive” throughout.

On to `O=[S+]([O-])(Nc1cnc2ccccc2c1)c1ccc(NCc2ccc(Cl)cc2O)cc1`, for which the Potency result in assay [1] and in assay [2] was “inactive” in each case.

With `Cc1cnc(-c2ccccc2C(C)C)nc1NCC1CCN(C2COC2)CC1`, the Potency result in assay [1] and in assay [2] was “inactive” throughout.

Take `Cn1nnnc1Sc1ncnc2scc(-c3ccccc3C#N)c12`: the Potency entry in assay [1] and in assay [2] was “inactive” each time.

On to `O=S(=O)(c1ccc2ccccc2c1)N1CCN(S(=O)(=O)c2c(F)cccc2F)CC1`, for which the Potency result in assay [1] and in assay [2] was “inactive” in each case.

For the molecule `c1nc(NCCC2CCCO2)c2cc(-c3ccc4c(c3)OCO4)ccc2n1` (centres undefined), the Potency result in assay [1] and in assay [2] was “inactive” each time.

`Nc1ccccc1CNc1ccc(S(=O)(=O)Nc2nccs2)cc1`: the Potency entry in assay [1] and in assay [2] was “inactive” each time.

For the molecule `CNc1nc(-c2ccc3c(N)n[nH]c3c2)cc(N2CC(C(=O)NC3CCCCC3)CCC2C)n1` (centres undefined), the Potency entry in assay [1] and in assay [2] was “inactive” in each case.

With `CCNC(=O)C1CCN(C(=O)C(C)(C)NC(=O)Nc2ccccc2Cl)CC1`, the Potency entry in assay [1] and in assay [2] was “inactive” each time.

Consider `CCOc1ccc(C(=O)Nc2ccc(-c3nc4ccccc4[nH]3)cc2)cc1[N+](=O)[O-]`, for which the Potency result in assay [1] and in assay [2] was “inactive” throughout.

Turning to `COCCCc1cc(F)c(S(=O)(=O)N2CCN(S(=O)(=O)c3ccc4c(c3)OCCO4)CC2)cc1F`, the Potency result in assay [1] and in assay [2] was “inactive” in each case.

As to `COc1cc2c(s1)c1cnn(Cc3ccccc3F)c(=O)c1n2C`, the Potency result in assay [1] and in assay [2] was “inactive” throughout.

`O=C1CCc2cc(S(=O)(=O)Nc3ccc(-c4ccccc4)cc3)ccc2N1`: the Potency entry in assay [1] and in assay [2] was “inactive” each time.

Consider `O=C(CSc1nnc(-c2cccc(S(=O)(=O)N3CCCC3)c2)n1-c1ccccc1)Nc1ccc(Cl)cc1`, for which the Potency result in assay [1] and in assay [2] was “inactive” throughout.

For `O=C(Nc1ccc(F)c(C(F)(F)F)c1)Nc1nnc(-c2cccnc2)s1`, the Potency result in assay [1] and in assay [2] was “inactive” in each case.

Regarding `CC(=O)NC(c1ccco1)c1cc(F)c2cccnc2c1O` (centres undefined), the Potency entry in assay [1] and in assay [2] was “inactive” each time.

`COc1cccc(CNc2ccc(S(=O)(=O)Nc3nc4ccccc4o3)cc2)c1O`: the Potency entry in assay [1] and in assay [2] was “inactive” throughout.

With `Nc1ccc(Cl)cc1C(=O)c1ccc[nH]1`, the Potency entry in assay [1] and in assay [2] was “inactive” throughout.

Turning to `COc1cccc(CNc2ccc(S(=O)(=O)Nc3nc4c(C)cccc4s3)cc2)c1O`, the Potency entry in assay [1] and in assay [2] was “inactive” each time.

As to `Cc1ccccc1S(=O)(=O)N1CCc2cc(-c3nc(NC(=O)Cc4ccc5c(c4)OCO5)sc3C)ccc21`, the Potency result in assay [1] and in assay [2] was “inactive” each time.

On to `Cc1cc(C)nc(NC(=S)N2CCN(c3nc4ccccc4s3)CC2)c1`, for which the Potency result in assay [1] and in assay [2] was “inactive” in each case.
